Experimental data from PubChem BioAssay AID1835 (Johns Hopkins Ion Channel Center, 2009).
Among all 2,400 compounds or so, about 750 (31%) were called active. The list shows a part of the results. A number with no mark means an inactive call.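 How the source made its calls: active means median signal gain over dofetilide-blocked control wells reaching their mean plus 3 SD, so readout 1 at least 0; inactive means the rest.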

Target: Voltage-gated inwardly rectifying potassium channel KCNH2 (Homo sapiens) (UniProt Q12809)
Assay: modulators restoring hERG flux under dofetilide – cell-based, thallium flux, duplicate retest, dofetilide IC70, confirmation (AID 1835)
Settings: hERG cell line, FluxOR thallium flux, dofetilide-blocked; at 10 µM; stronger effect = higher value

Sequence of Voltage-gated inwardly rectifying potassium channel KCNH2 (Homo sapiens) (Q12809 whole entry, looked up): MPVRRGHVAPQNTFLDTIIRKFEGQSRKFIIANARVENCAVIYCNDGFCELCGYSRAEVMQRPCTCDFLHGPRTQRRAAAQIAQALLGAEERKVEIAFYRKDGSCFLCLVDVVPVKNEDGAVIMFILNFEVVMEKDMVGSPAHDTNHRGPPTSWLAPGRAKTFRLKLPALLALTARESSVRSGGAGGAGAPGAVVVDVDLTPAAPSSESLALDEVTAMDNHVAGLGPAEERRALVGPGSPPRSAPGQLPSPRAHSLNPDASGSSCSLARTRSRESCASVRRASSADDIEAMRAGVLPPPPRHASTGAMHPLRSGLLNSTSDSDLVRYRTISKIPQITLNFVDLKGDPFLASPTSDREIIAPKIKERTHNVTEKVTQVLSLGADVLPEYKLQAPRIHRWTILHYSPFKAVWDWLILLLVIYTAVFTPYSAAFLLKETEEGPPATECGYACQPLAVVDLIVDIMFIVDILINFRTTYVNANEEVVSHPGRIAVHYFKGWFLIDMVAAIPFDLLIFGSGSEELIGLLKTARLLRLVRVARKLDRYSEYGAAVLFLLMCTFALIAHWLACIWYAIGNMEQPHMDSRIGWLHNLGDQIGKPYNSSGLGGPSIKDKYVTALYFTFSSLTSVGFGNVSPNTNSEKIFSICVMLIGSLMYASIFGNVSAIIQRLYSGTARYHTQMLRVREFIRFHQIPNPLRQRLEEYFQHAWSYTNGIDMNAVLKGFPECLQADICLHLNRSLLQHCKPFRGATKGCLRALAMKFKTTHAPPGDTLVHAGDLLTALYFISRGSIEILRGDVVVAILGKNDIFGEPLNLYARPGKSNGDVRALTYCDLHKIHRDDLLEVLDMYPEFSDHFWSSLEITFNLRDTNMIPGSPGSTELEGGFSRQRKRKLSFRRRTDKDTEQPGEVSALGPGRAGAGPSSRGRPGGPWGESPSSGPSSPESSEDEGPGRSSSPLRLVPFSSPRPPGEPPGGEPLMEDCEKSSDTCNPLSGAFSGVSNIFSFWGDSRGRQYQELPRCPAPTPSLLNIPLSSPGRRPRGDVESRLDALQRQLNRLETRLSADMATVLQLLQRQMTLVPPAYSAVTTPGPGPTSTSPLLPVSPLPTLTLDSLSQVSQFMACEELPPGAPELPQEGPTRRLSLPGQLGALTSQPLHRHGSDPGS

| Structure (SMILES) | activity increase over dofetilide control, less the hit threshold |
| --- | --- |
| COc1ccccc1C(=O)NCc1ccc2c(c1)OCO2 | -10% |
| C=CCn1c(SCc2ccc(C(=O)O)cc2)nc2sc(C)c(C)c2c1=O | 20% (active) |
| Cc1cc2ccccn2c1C(=S)NC(=O)c1ccccc1 | 50% (active) |
| Cc1cc(C)cc(NC(=O)CSc2nnc(CN3CCOCC3)n2C)c1 | -13% |
| N/C(=N\OCc1ccccc1)c1nonc1N | -16% |
| O=c1c(O)c(-c2ccc3c(c2)OCO3)oc2ccccc12 | 6% (active) |
| C/C(=N\NC(=O)c1cc2ccccc2cc1O)c1cc2ccccc2o1 | 95% (active) |
| Cc1cccc(N2C(=O)C(O)=C(C(=O)c3cccs3)C2c2cccc(Oc3ccccc3)c2)n1 (centres undefined) | -12% |
| CCC1(c2ccc(Cl)cc2)NC(=S)N(c2ccc(C)c(C)c2)N1 (centres undefined) | 100% (active) |
| CCC(=O)N1CCCc2ccccc21 | -8% |
| COc1nnc(-c2ccc(C)c(S(=O)(=O)NC(C)(C)CO)c2)c2ccccc12 | -17% |
| COc1ccc(C)cc1S(=O)(=O)NC1CCCCC1 | -5% |
| Cc1cc(=O)[nH]c(SCC(=O)NC2CCCCC2)n1 | 0% |
| CC(Oc1ccc(Cl)cc1)/C(N)=N/O (centres undefined) | -20% |
| CC(C)Nc1nc(SCC(N)=O)nc(N2CCOCC2)n1 | -12% |
| COc1ccc(NS(=O)(=O)c2ccc3ccccc3c2)c2ncccc12 | -20% |
| Cc1ccc(S(=O)(=O)N2CCOCC2)cc1NC(=O)CSc1nc2ccccc2c(=O)n1Cc1ccccc1 | -5% |

| Structure (SMILES) | activity increase over dofetilide control, less the hit threshold |
| --- | --- |
| Cn1sc(NC(=O)c2cccc(Cl)c2)nc1=O | -1% |
| CCC(C)NC(=O)CSc1ncnc2sccc12 (centres undefined) | -7% |
| Cn1nnnc1SCC(=O)NC1CCCc2ccccc21 (centres undefined) | -21% |
| OC(CNCCc1ccc(C(F)(F)F)cc1)COc1cccc2ccccc12 (centres undefined) | -22% |
| COc1ccc(C2N=C(c3ccccc3)C(C)(C)N2O)cc1 (centres undefined) | -16% |
| CCOC(=O)C(C)Sc1nc2c(c(-c3cccs3)c1C#N)CCC2 (centres undefined) | 1% (active) |
| O=c1c2ccc(Cl)cc2nc(-c2cccc(C(F)(F)F)c2)n1O | 94% (active) |
| CC(=O)N1CCCc2cc(S(=O)(=O)NCc3ccc(C)cc3)ccc21 | -1% |
| Cc1c(-c2ccn[nH]2)cc(NC(=O)c2ccc(Cl)cc2)c(=O)n1N | 7% (active) |
| COC(=O)c1c(NS(=O)(=O)Cc2ccccc2)sc2c1CCCC2 | 31% (active) |
| CC(Oc1ccccc1F)C(=O)NC1CCS(=O)(=O)C1 (centres undefined) | -9% |
| CN(C(=S)NC(=O)c1ccc(Cl)cc1)C1CCCCC1 | -3% |
| NNC(=O)CNc1ccccc1Cl | -9% |
| COc1ccc(C(=O)NC(=S)N(C)C2CCCCC2)cc1 | -2% |
| COc1ccc(/C(C)=N/Nc2ccc(C(=O)O)cc2)c(OC)c1 | -12% |
| Cc1sc2nc(C(C)C)nc(SCC(=O)NCc3ccco3)c2c1C | 16% (active) |
| Cc1nonc1OCCNc1ccc([N+](=O)[O-])cc1 | -2% |
